Experimental findings from PubChem BioAssay (NCI) are described below.

The structures appear in SMILES notation. This is part of a sample that, as a whole, favours compounds with a hit. Of some 83,000 tested, about 20% had one in any assay.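 A percent growth of 40 corresponds to 60% growth inhibition; 0 means no net growth; -100 means all cells died. Active threshold: below 10.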 Unmarked numbers belong to inactive results. The source made the active and inactive calls.

In the assay the test system is NCI-H23 lung. As to the kind of experiment: NCI-60 one-dose screen, 48 h (100 = growth as untreated, 0 = no growth, -100 = all killed). The note with it: 10 µM unless noted. How it is done: Growth inhibition of the NCI-H23 human Non-Small Cell Lung tumor cell line is measured as a screen for anti-cancer activity. Cells are grown in 96 well plates and exposed to the test compound for 48 hours. Compounds are tested at a single concentration, which is 10^-5 M for most compounds. The reported endpoint is percent growth (GI% or GIPRCNT), where numbers from 0 - 100% represent growth inhibition, and numbers from -100% - 0 represent cell death. For example, a value of 40 represents 60% growth inhibition. A value of 0 means no net growth occurred over the course of the experiment. A value of -40 indicates 40% of cells at the beginning of the experiment died by the end of the experiment. A value of -100 means all cells are dead at the end of the experiment.
NCI-60 Human Tumor Cell Lines Screen was performed using the standard one-dose NCI protocol, which is described in more detail at https://dtp.cancer.gov/discovery_development/nci-60/default.htm.
Compounds with GIPRCNT values below 10 were considered active. Activity score was based on GIPRCNT using the following formula: […]
Score is 0 for GIPRCNT values of 100 or above, 50 for GIPRCNT values of 0, and 100 for GIPRCNT values of -100.
For `Clc1ccc2c(NCCCCNc3nc(N4CCOCC4)nc4ccccc34)ccnc2c1`, the growth was 59.7%.
On to `COc1cccc(-c2nc(SCC(=O)Nc3ccc(C(=O)/C=C/c4ccc(OC)c(OC)c4)cc3)[nH]c(=O)c2C#N)c1`, for which the growth is 77.7%.
For `O=[N+]([O-])c1cnc(N2CCN(CC3CC3)CC2)nc1N1CCN(CC2CC2)CC1` the value was 95.4%.
In the case of `O=C1NC(=Nc2ccc(O)cc2)S/C1=C\c1cccc(Cl)c1` it was 88.2%; in that of `Cc1ccc(-c2onc3c(=O)[nH]nc(-c4ccccc4)c23)cc1`, 22.8%; in that of `CN1CCN(CCCOc2cccc3nc(Nc4cc(Cl)cc(Cl)c4)ccc23)CC1`, 36.7%.
For `CCOC(=O)c1csc(NC(=O)COc2cccc(/C=C3\CSc4ccccc4C3=O)c2)n1` the value was 9.12% (active); for `CC(C)(C)N1CCC1CN` (stereo not given), 104%; for `CCN1CCN(c2nc(NCCCNc3ccnc4cc(Cl)ccc34)c3ccccc3n2)CC1`, 64.3%.
Take `N#Cc1nnn(-c2ccc(S(N)(=O)=O)cc2)c1NCC(=O)c1ccccc1`: the growth is 98%.
On to `COc1cc2nc(N3CCCC3)nc(NCCc3ccccc3)c2cc1OC`, for which the growth was 59.5%.
For the molecule `CC(=O)O[C@H]1C(=O)[C@@]2(C)[C@H]([C@H](OC(=O)c3ccccc3)[C@]3(O)C[C@H](OC(=O)[C@H](OC(=O)CCC(=O)OC4CCC(S/N=C(N)/N=C(\N)N(C)C)CC4)[C@@H](NC(=O)c4ccccc4)c4ccccc4)C(C)=C1C3(C)C)[C@]1(OC(C)=O)CO[C@@H]1C[C@@H]2O` (stereo not given in full), the growth is 39.3%.
For `NC(=O)c1cc(I)ccc1NC(=O)/C=C/c1ccccc1Cl` the value was 43.4%; for `C=C(C)C1CC(O)C2(C)CCCC3C2C1CC(C)C3(C)CC/C(C)=C/C(O)C1CCC(=O)c2c(OC)cc(OC)cc21` (stereo not given), 48.9%; for `O=S(=O)(Nc1ccc(OC(F)F)cc1)c1ccc(-c2cnc(C3CC3)o2)cc1`, 73.4%.
In the case of `COc1ccc(-c2n[nH]nc2-c2csc3ccccc23)cc1OC` it was 35%.
For `C=CCSSc1ncnc2c1ncn2C1OC(CO)C(O)C1O` (stereo not given) the value was 39.7%.
As for `O=C(COc1cccc(/C=C2\COc3ccc(Cl)cc3C2=O)c1)c1ccc(Cl)cc1`, the growth was 86.1%.
In the case of `O=C1/C(=C/c2ccc(Cl)cc2)SC(=S)N1CCc1ccc(O)cc1` it was 89.7%.
For `CC1=NN(c2nc(-c3ccc(Cl)cc3)c(C#N)c(N3CCOCC3)n2)C(=O)C1` the value was 80.7%.
Take `CSc1nc(Nc2cccc(NC(=O)CCl)c2)c(C#N)c(-c2cccc([N+](=O)[O-])c2)n1`: the growth is 40.3%.
On to `O=C1/C(=C/N2N=C(c3ccc4ccccc4c3)CC2c2ccccc2O)SC(=S)N1c1cccnc1` (stereo not given), for which the growth was 43.3%.
Regarding `NC(=O)c1cc(Br)ccc1NC(=O)/C=C/c1ccccc1`, the growth was 62%.
For `NS(=O)(=O)c1ccc(CN=C2NC(=O)S/C2=C\c2ccc(Br)cc2)cc1` the value was 97.6%.
For `Cc1nn(-c2ccc(F)cc2)c2ncnc(Oc3ccc(NC(=O)Nc4ccc(Cl)c(C(F)(F)F)c4)cc3)c12` the value was 96.7%.
For `COc1cc(-c2nn(-c3ccc(Br)cc3)cc2C(=O)O)ccc1O` the value was 89.5%; for `CCCCC[C@H]1C/C=C2/C(=O)C=C[C@@H]2C/C=C\CCCC(=O)O1`, -17.4% (active); for `FC(F)(F)Oc1ccc2nc3nc4ccc[nH]c4cc3c2c1`, 64.7%.
On to `Cc1cc(C)nc(SC2=C(Nc3cc(Cl)ccc3O)C(=O)N(Cc3ccccc3)C2=O)n1`, for which the growth is 91.4% [30 µM].
In the case of `CC/C=C\C[C@H]1C/C=C2/C(=O)C=C[C@H]2C/C=C\CCCC(=O)O1` it was 39.4%.
In the case of `O=S(=O)(Nc1ccc(Cl)c(F)c1)c1ccc(-c2cnc(C3CC3)o2)cc1` it was 25.2%; in that of `N#Cc1c(-c2ccc(Cl)cc2)nc(NN=Cc2ccco2)nc1N1CCOCC1`, 70.8%; in that of `C=CC(COC(c1ccccc1)(c1ccccc1)c1ccccc1)N(CC)CC` (stereo not given), 65.2%.
In the case of `CSc1ccc(-c2ccccc(=O)c2O)cc1` it was 21.9%; in that of `Cc1ccc2c(C(C[N+](=O)[O-])c3ccccc3F)c(-c3ccccc3)[nH]c2c1` (stereo not given), 56.9%; in that of `COc1cc2c(cc1-c1c(C)noc1C)ncc1nc(C3CCOCC3)n([C@H](C)COC(F)F)c12`, 60.1%.
Turning to `CN1CCN(CCCOc2cccc3nc(Nc4ccc(Cl)c(F)c4)ccc23)CC1`, the growth is 63.3%.
Regarding `COc1ccc2c(c1)O/C(=C\c1cccc(OCC(=O)Nc3nc4c(s3)CCCC4)c1)C2=O`, the growth was 37.8%.
For `CCc1nc(N)nc(N)c1C#CC(C)c1cc(-c2ccnc(C)c2)c2oc(C)nc2c1` (stereo not given) the value was 5.82% (active); for `COc1ccc(-n2nc(C)c3c(Nc4ccc(NC(=O)Nc5cc(C(F)(F)F)ccc5F)cc4)ncnc32)cc1`, 32.7%.
